What was measured:
Test in all cases: PBM binding z-score (relative to random genomic background probes); higher = stronger binding; sequences stand for … in GC…GCGATTGACAGCGTAGAATGAAGG
[1] = system: PPARg:RXRa DBDmut IVT, anti-RXR (DBD mutation: RXRa K156A/R161A, NR concentration 270 nM, RXRa partner concentration 90 nM)
Summary of the method: (§1)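 Binding z-scores were set against random background probes. The data came from custom Agilent 4×180K protein-binding microarrays carrying double-stranded probes with 34-nt variable regions, incubated 1 h with ligand-free nuclear receptor dimers. Partner-specific antibodies detected binding, and scanned fluorescence was regression-normalized.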

[2] = system: PPARg:RXRa IVT, anti-PPARg (NR concentration 270 nM, RXRa partner concentration 90 nM)
Summary of the method: as §1

[3] = system: PPARg DBDmut:RXRa IVT, anti-PPARg (DBD mutation: PPARg1 K132A/R137A, NR concentration 270 nM, RXRa partner concentration 90 nM)
Summary of the method: as §1

[4] = system: PPARg DBDmut IVT, anti-PPARg (DBD mutation: PPARg1 K132A/R137A, NR concentration 270 nM)
Summary of the method: as §1

[5] = system: PPARg homodimer (NR concentration 180 nM)
Summary of the method: as §1

[6] = system: PXR:RXRa (NR concentration 270 nM, RXRa partner concentration 90 nM)
Summary of the method: as §1

[7] = system: PXR homodimer (NR concentration 270 nM)
Summary of the method: as §1

[8] = system: RARa:RXR (NR concentration 270 nM, RXRa partner concentration 90 nM)
Summary of the method: as §1

[9] = system: RARa homodimer (NR concentration 270 nM)
Summary of the method: as §1

[10] = system: RARb:RXRa (NR concentration 270 nM, RXRa partner concentration 90 nM)
Summary of the method: as §1

[11] = system: RARb homodimer (NR concentration 270 nM)
Summary of the method: as §1

[12] = system: RARg:RXRa (NR concentration 270 nM, RXRa partner concentration 90 nM)
Summary of the method: as §1

[13] = system: RARg homodimer (NR concentration 270 nM)
Summary of the method: as §1

[14] = system: RXRa DBDmut IVT, anti-RXR (DBD mutation: RXRa K156A/R161A, NR concentration 90 nM)
Summary of the method: as §1

[15] = system: RXRa homodimer (NR concentration 180 nM)
Summary of the method: as §1

[16] = system: THRa:RXRa (NR concentration 90 nM, RXRa partner concentration 90 nM)
Summary of the method: as §1

[17] = system: THRa homodimer (NR concentration 90 nM)
Summary of the method: as §1

[18] = system: VDR homodimer (NR concentration 270 nM)
Summary of the method: as §1

Row | Sequence | PBM binding z-score [1] | PBM binding z-score [2] | PBM binding z-score [3] | PBM binding z-score [4] | PBM binding z-score [5] | PBM binding z-score [6] | PBM binding z-score [7] | PBM binding z-score [8] | PBM binding z-score [9] | PBM binding z-score [10] | PBM binding z-score [11] | PBM binding z-score [12] | PBM binding z-score [13] | PBM binding z-score [14] | PBM binding z-score [15] | PBM binding z-score [16] | PBM binding z-score [17] | PBM binding z-score [18]
1 | ACTAGCAGGGCAAGTTTGGGTCACTCAAACAAAG | 2.04 | 1.96 | -0.127 | -0.121 | 0.449 | 1.13 | -0.488 | 2.07 | -0.817 | 2.43 | 2.59 | 3.35 | 2.64 | 0.437 | 1.38 | 3.17 | 1.08 | 0.258
2 | AGTCAAAGTTCACTGGGTAACGTAAGATTCAGCT | 2.75 | 4.82 | 1.38 | 0.335 | 2.63 | 4.4 | 3.47 | 3.63 | 1.43 | 4.81 | 3.82 | 5.43 | 5.94 | 4.4 | 4.47 | 1.92 | -0.189 | 4.09
3 | CAAACTAGGTCACAGGTCAAAGTCGAGCCAACCA | 8.4 | 9.27 | 4.16 | 4.09 | 4.17 | 4.41 | 0.711 | 5.81 | 0.827 | 4.7 | 4.27 | 5.97 | 5.55 | 2.31 | 6.18 | 3.97 | 2.07 | 2.12
4 | ATCTCTAGGTAAAAGTTCAGTTAATCCCGAGGAT | 1.85 | 3.99 | 1.85 | 1.29 | 2.13 | 2.28 | 2.02 | 1.85 | 1.39 | 2.24 | 2.52 | 2.1 | 2.04 | 0.885 | 1.63 | 1.61 | 0.805 | 2.12
5 | AGAATGAGGTTATTACGATCAGGGAATTGCGGTC | 3.27 | 2.51 | 1.02 | 0.66 | 0.902 | 1.26 | 0.487 | 1.78 | 1.21 | 1.42 | 1.07 | 1.35 | 1.1 | 2.37 | 2.06 | 2.44 | 0.982 | 1.6
6 | GGAACGAGGGCATTCGAGTTGATAGTATGGCGAT | 3 | 2.29 | -0.142 | -0.408 | -0.115 | 4.11 | 1.45 | 0.744 | 0.0734 | 1.98 | 0.948 | 1.22 | 1.61 | 3.39 | 0.99 | 3.38 | 0.0512 | 3.37
7 | TATAGAGGGTCAAAGGCCAGAGTACGAATGTCGA | 2.58 | 4.43 | 0.901 | 0.741 | 2.2 | 3.62 | 0.282 | 5.1 | 1.12 | 4.11 | 3.3 | 4.91 | 4.91 | 2.16 | 6.11 | 2.39 | -0.0967 | 1.73
8 | TCATATAGGTAATACAGGTGAAAGTGGGCATCTA | 4.07 | 3.76 | 0.893 | 1.47 | 1.79 | 1.02 | 0.455 | 1.35 | 1.57 | 0.826 | 0.844 | 0.777 | 0.705 | 2.06 | 1.3 | 0.901 | 0.52 | 0.577
